Only some compounds are listed: those with a hit (about 2.8% of all), similar ones and a draw of the others.
IP6K1 inhibitor: Primary qHTS assay for small molecule inhibitors of Inositol hexaphosphate kinase 1 (IP6K1); hit rate 0.81% among 140,000; IP6K1 kinase, ADP-Glo luminescence, 2 h; stronger effect = lower value; Inositol hexakisphosphate kinase 1 (Homo sapiens), Q92551; activity change, % (series mostly up to about 58 µM); in the data active = activity change below about -25%; note: % is set by controls: 0 for no effect and ±100 for the full control effect
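ADP-Glo luminescence measures ADP made by human IP6K1 during a 2 h RT reaction with ATP/IP6 (mix at 1.3 mM/130 uM); top library doses 57.5 and 19.1 uM final.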
HEK293 viab: GF-AFC viability counterscreen for inhibitors of alpha-synuclein gene (SNCA) expression; HEK-293-SNCA-luc viability, GF-AFC fluorescence, 24 h; Potency, µM (highest dose often 57.1 µM), without a hit: top-dose activity change, negative = cytotoxicity, usual class: cytotoxic; hit rate 0.12% among 150,000; AID 1671193, 2021;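 note: potency is the fitted concentration of half-maximal effect; 0% = DMSO-treated cells and -100% = medium-only wells without cells; nearly all actives have a fitted effect of over 30% in size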
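HEK-293-SNCA-luc cells (1500/well) plated 24 h, then exposed 24 h to a dilution series; GF-AFC added 30 min at 37C, fluorescence 405/540 nm; normalised to medium-only and DMSO wells, Hill fit.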
SNCA expr inh: Primary qHTS assay for inhibitors of alpha-synuclein gene (SNCA) expression. AID 1671194, 2021. hit rate 0.17% among 140,000. Potency, µM (doses to about 57.2 µM), for the others: at the top dose activity change, negative = inhibition, hits mostly inhibitors. HEK-293 SNCA-luciferase knock-in, luminescence, 24 h;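 note: potency is the fitted concentration of half-maximal effect; plate controls were DMSO cells for no effect and cell-free wells for full effect; nearly all actives have a fitted effect of over 45% in size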
KDM5B inh: Primary screen for KDM5B Histone Demethylases FDH-coupled qHTS | Lysine-specific demethylase 5B (Homo sapiens), Q9UGL1 | KDM5B demethylase, FDH-coupled NADH fluorescence (FDH is formaldehyde dehydrogenase) | Potency, µM (top dose mostly 57.7 µM), actives largely listed as inhibitors | hit rate 2.6% among 220,000; note: potency is the fitted concentration of half-maximal effect; 0% is about no effect; nearly all actives have a fitted effect of over 70% in size
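KDM5BΔAP (200 nM final) in 50 mM HEPES pH 7.5, 0.01% Tween-20 was preincubated 10 min at RT with compound over a concentration range. Substrate mix (H3K4me3 12.5 µM, α-KG 25 µM, Fe²⁺, ascorbate, NAD⁺, FDH) was added, and NADH fluorescence change over 30 min gave dose-response curves.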
The depositor's hits bear a star; i = inactive; ? = inconclusive; . = no result shown; [ ] = dose if it differs, or a comment. Unless noted, calls come from the whole dose curve; as a rule, active = well fitted curve in the direction sought with a large enough effect; inconclusive = small, poorly fitted or top-dose-only effect, or another doubt; inactive = no such curve, though single readings can be large; an effect the other way counts as inactive or inconclusive.

SMILES | IP6K1 inhibitor | HEK293 viab | SNCA expr inh | KDM5B inh
O=C(NC1CCC1)c1ccc2c(c1)C1(CCN(CC3CC3)C1)CN2Cc1ccccc1 (stereo not drawn) | -5.6 | -21.6%[87.6 µM] | -12.1%[87.6 µM] | 39.8µM*
COc1ccc(N2CCCCS2(=O)=O)cc1S(=O)(=O)NCc1ccco1 | . | . | . | i
Cc1ccc(CNC(=O)c2c(C)noc2-c2ccc3c(c2)OCO3)o1 | -10.7 | 5.8% | -15.7% | 25.1µM*
c1ccc(CCN2CCNc3cc(NCc4cccnc4)ncc3C2)cc1 | -20.3 | -16.6%[87.6 µM] | -25.3%[87.6 µM] | 35.5µM*
O=C1CN(Cc2ccc(-c3ccccc3)cc2)CCN1c1ccc(Cl)nn1 | 17.3 | 9.6% | 7.2% | i
Cc1ccc(S(=O)(=O)N2CCC(C(=O)Nc3nnc(-c4ccc(Cl)cc4)o3)CC2)c(C)c1 | . | . | . | i
COc1ccc2[nH]c3c(c2c1)CCN(C)C31CCN(C(=O)c2cc(C)[nH]n2)CC1 | -3.5 | -4.0%[12.5 µM] | 62.6% | ?
Cc1ccc(-c2cc3c(=O)n(CCNC(=O)c4nn(C)c5ccccc45)ccn3n2)c(C)c1 | 0.3 | -14.4% | 7.7% | 28.2µM*
O=c1c2nc(-c3ccccc3)ccc2ncn1-c1ccc(F)cc1F | 2.0 | -21.5%[87.6 µM] | 18.2%[87.6 µM] | ?
COc1ccc(NC(=O)CCc2cc3cc(C)ccc3[nH]c2=O)c(OC)c1 | 5.9 | -1.3% | -2.5% | i
O=C(NCC1CC1)c1ccc2c(c1)C1(CCN(CC3CC3)C1)CN2Cc1ccccc1 (stereo not drawn) | 11.4 | -4.6%[87.6 µM] | -29.7%[87.6 µM] | 28.2µM*
CN(C)c1ccc(-c2noc([C@@H]3CCCN3Cc3cnc4ccccc4c3)n2)cn1 | 18.5 | -20.4%[87.6 µM] | -39.1%[87.6 µM] | 28.2µM*
CC(C)C(=O)N1Cc2ccccc2CC2(CCCN(CC3CCNC3)C2)C1 (stereo not drawn) | 10.5 | -7.4% | -6.9% | 35.5µM*
CCOc1ccc(NC(=O)Cn2c(-c3cccc(Cl)c3)nc(C)c(CCO)c2=O)cc1 | -4.4 | -17.2% | -17.8% | i
Cc1ccc(F)c(OC2(C(=O)O)CCN(c3cnc4ccccc4n3)CC2)c1 | -1.2 | -5.2% | -2.2% | 20µM*
CCOC(=O)c1cnc(Nc2ccc(C)cc2)c2ccccc12 | . | . | . | i
Fc1ccc(CNCc2ccc(-c3ccc(F)cc3)o2)cc1 | . | . | . | i
CCOc1ccccc1C(=O)NCc1nnc2cc(-c3nc(CC)no3)ccn12 | 28.0 | -6.8% | -25.9% | 28.2µM*
CN1CCC2(C1)CN(CC1CC1)c1ccc(C(=O)Nc3ccccc3)cc12 (stereo not drawn) | 7.9 | -16.9%[87.6 µM] | 90.4%[87.6 µM] | ?
Cn1c(=O)[nH]c(=O)c2c1nc(NCc1ccco1)n2Cc1ccccc1 | . | . | . | i
CC(C)(C)C(=O)N[C@H]1CO[C@H]2[C@@H]1OC[C@@H]2Nc1nccc(-c2cccc(F)c2)n1 | -6.2 | 2.9%[87.6 µM] | 15.6%[87.6 µM] | ?
CC(C)CNC(=O)C1CCN(Cc2ccccc2-c2ccccc2F)CC1 | 7.8 | . | . | .
COc1ccc(-c2[nH]nc3ncc(-c4cccnc4OC)nc23)c(C)c1 | 8.0 | 5.8%[87.6 µM] | 0.9%[87.6 µM] | 35.5µM*
Cc1ccc(N/N=C/c2ccc(C(C)(C)C)cc2)cc1Cl | . | . | . | i
Cc1ccc(C(=O)NCc2nnc3c(-c4nc(C)no4)cccn23)cc1 | 10.6 | -16.9% | ? | 28.2µM*
SMILES | IP6K1 inhibitor | HEK293 viab | SNCA expr inh | KDM5B inh
CC(C)c1ccc(NS(=O)(=O)c2ccc3c(c2)-c2oncc2CO3)cc1 | . | . | . | i
Cc1ccc(CSc2nc3nccnc3c(=O)n2Cc2ccc3c(c2)OCO3)cc1 | . | . | . | i
Cc1ccc(Nc2ccnc(N3CCC(C(=O)N4CCC(Cc5ccccc5)CC4)CC3)n2)cc1 | -12.3 | -1.1%[12.5 µM] | -12.0% | .
c1cncc(-c2ccnc(NCCCn3nccc3C3CC3)n2)c1 | 9.0 | 0.4% | -17.7% | 28.2µM*
CC(C)CCNC(=O)Cn1ccn2nc3c(c2c1=O)CCCC3 | 1.7 | -5.0% | ? | 20µM*
COc1ccc(-c2cc3c(ccn3C(C)C)c(C(=O)NCc3c(C)cc(C)[nH]c3=O)n2)cc1 | 6.7 | -3.1% | -0.6% | 25.1µM*
COCCNC(=O)c1cc(-c2cnn(Cc3ccccc3)c2)cc2ncn(C)c12 | 10.0 | 2.1%[87.6 µM] | -1.1%[87.6 µM] | 35.5µM*
CCCNC(=O)c1cccc2c1CCN2C(=O)Nc1ccc(OC)cc1 | -5.0 | -9.6% | 28.2µM* | i
CC(Cn1cncn1)NC(=O)c1ccc(S(=O)(=O)NCCO)cc1 (stereo not drawn) | 8.7 | -7.9% | 6.8% | i
CN(C)CCNC(=O)c1ccnc(-c2nnc3ccc(Nc4ccccc4)nn23)c1 | -11.2 | 0.4%[87.6 µM] | -16.0%[87.6 µM] | i
Cn1ncc2c(C(=O)NCc3ccc(F)c(F)c3)cc(C(C)(C)C)nc21 | 2.9 | -4.7%[12.5 µM] | ? | .
O=C(Nc1ccc(Cl)cc1)c1cc2n(n1)CC(c1ccc3c(c1)OCO3)OC2 (stereo not drawn) | 7.7 | -1.1% | -23.6% | 28.2µM*
Cc1cccc(-n2nc(-c3c(C)nc4scc(CC(=O)NC5CC5)n4c3=O)cc2C)c1 | 13.3 | ? | -4.6% | 25.1µM*
COc1ccc(Nc2ccnc(N3CCC(C(=O)NCC4CC4)CC3)n2)cc1 | 5.8 | -14.9%[12.5 µM] | 16.6% | .
CCc1nc2c(NC(=O)c3ccc(F)c(Cl)c3)cccn2n1 | 14.2 | -1.5% | 17.9% | 25.1µM*
COC(=O)c1ccccc1NC(=O)CSc1nncc2ccccc12 | . | . | . | i
O=C(COc1ccccc1F)Nc1cccc2cccnc12 | . | . | . | i
CC(NC(=O)COc1ccccc1)C(=O)N1CCN(c2ccc(F)cc2)CC1 (stereo not drawn) | . | . | . | i
O=C1CC2CCCC(C1)N2C(=O)c1cccc2[nH]ccc12 | 15.3 | 9.9%[87.6 µM] | 38.4%[87.6 µM] | 35.5µM*
COc1ccc(-c2ccc3nnc(CNC(=O)c4cc(Cl)ccc4F)n3n2)cc1 | -12.8 | 14.8% | 3.2% | 28.2µM*
N#CC1CCN(C(=O)c2nc(-c3cccc(C(F)(F)F)c3)c3cnccn23)CC1 | 1.0 | 1.4% | -4.3% | 25.1µM*
Cc1cc(C)cc(C(=O)NCCn2ccn3nc(-c4ccc(C)cc4C)cc3c2=O)c1 | -1.3 | -0.6% | 101.6% | 22.4µM*
CN1CCc2[nH]cnc2C12CCN(C(=O)c1cccc(-n3cccn3)c1)CC2 | -3.6 | -4.1% | -15.3% | i
COc1ccc(NC(=O)C2(C)CCCc3cnc(N(C)C)nc32)cn1 (stereo not drawn) | 6.4 | -24.6%[87.6 µM] | -18.3%[87.6 µM] | 35.5µM*
CN(C)c1ncc2c(n1)C(C)(C(=O)Nc1ccccc1F)CCC2 (stereo not drawn) | 0.8 | 3.3%[87.6 µM] | ? | ?
COc1ccc(-c2nc3c(c(=O)[nH]2)CCN(C(=O)Nc2ccc4c(c2)CCC4)C3)cc1 | 8.0 | -21.2% | 38.4% | i
COc1ccc(NC(=O)N2CCc3c(C(=O)NCCCN(C)C)cccc32)cc1 | -7.1 | 4.2% | ? | i
CC1(CNc2ccccc2)COc2ccc(C(=O)NCc3cccs3)cc2N1 (stereo not drawn) | -2.9 | -7.8%[87.6 µM] | ? | ?
Cc1ccc(C)c([S+](=O)([O-])c2nnn3c2nc(NCc2ccncc2)c2ccccc23)c1 | 2.6 | -20.1% | -6.5% | 89.1µM*
C=C1C(=O)O[C@@H]2/C=C(\C)CC/C=C(/C=O)[C@H](OC)[C@@H](OC(=O)C(C)C)[C@@H]12 | -1.8 | ? | . | .

Screens as filed in PubChem.
